# According to PubChem BioAssay (NCI):
# Compounds without any hit were thinned out: in the full panel of roughly 83,000, 20% have a hit.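 Plates (96-well) were seeded with cells, treated with compound at one concentration, and incubated for 48 hours before percent growth was determined.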 A number with no mark means an inactive call. Calls of active or inactive are those of the source. The calls were made as follows: active = growth percent below 10; inactive = the rest.
# Experiments:
# Assay in all cases: NCI-60 one-dose screen, 48 h (100 = growth as untreated, 0 = no growth, -100 = all killed)
# HCT-15 colon = details: 10 µM unless noted
# HT29 colon = details: 10 µM unless noted
# SNB-75 CNS = details: 10 µM unless noted
# SNB-19 CNS = details: 10 µM unless noted
# U251 CNS = details: 10 µM unless noted
# PC-3 prostate = details: 10 µM unless noted
# SK-MEL-5 melanoma = details: 10 µM unless noted
# UACC-62 melanoma = details: 10 µM unless noted
# LOX IMVI melanoma = details: 10 µM unless noted
# SK-MEL-28 melanoma = details: 10 µM unless noted
# SK-MEL-2 melanoma = details: 10 µM unless noted
# EKVX NSCLC = details: 10 µM unless noted
# SN12C renal = details: 10 µM unless noted
# UO-31 renal = details: 10 µM unless noted
# ACHN renal = details: 10 µM unless noted
# A498 renal = details: 10 µM unless noted
# CCRF-CEM leukemia = details: 10 µM unless noted
# MOLT-4 leukemia = details: 10 µM unless noted
# TK-10 renal = details: 10 µM unless noted
# CAKI-1 renal = details: 10 µM
SMILES,growth (HCT-15 colon),growth (HT29 colon),growth (SNB-75 CNS),growth (SNB-19 CNS) [%],growth (U251 CNS),growth (PC-3 prostate),growth (SK-MEL-5 melanoma),growth (UACC-62 melanoma),growth (LOX IMVI melanoma),growth (SK-MEL-28 melanoma),growth (SK-MEL-2 melanoma),growth (EKVX NSCLC),growth (SN12C renal) [%],growth (UO-31 renal) [%],growth (ACHN renal),growth (A498 renal),growth (CCRF-CEM leukemia),growth (MOLT-4 leukemia),growth (TK-10 renal) [%],growth (CAKI-1 renal)
COc1cc2ncn3c(=O)c4c5c(sc4nc3c2cc1OC)CCCCC5,107%,112%,73.2%,102,102%,90.9%,94.9%,93.7%,88.2%,107%,113%,87.9%,105,92.5,94%,90.9%,103%,106%,,
COc1ccc(CNc2nc3ccccc3c3c(=O)c4ccccc4sc23)cc1OC,90.2%,73%,21.8%,86.5,79.8%,72.9%,78%,68.8%,82.7%,93.3%,102%,84.3%,82.5,85,40.2%,64.2%,84.8%,86.6%,,
CCCN1C(=O)CSC1=Nc1ccc2cc3ccc(N=C4SCC(=O)N4CCC)cc3nc2c1,24.4%,4.45% (active),29.6%,55.4,36.9%,16.7%,-17.7% (active),36.9%,11.4%,86.5%,38.1%,33.8%,75,,36.4%,63.4%,31%,-18.8% (active),56.8,36%
COc1ccccc1P(c1ccccc1OC)c1ccccc1OC,104%,92.2%,98%,75.7,95.7%,80%,88.6%,90%,85.4%,117%,99.1%,91%,113,86.1,98.3%,79.4%,,105%,,86.2%
COc1ccc(C(=O)NC(=O)Nc2ccc3c(c2)NC(=O)/C3=C\c2[nH]c(C)c(C(=O)O)c2C)cc1,93.5%,45.1%,73.7%,80.3,52.9%,86.1%,87.1%,91.3%,82.5%,102%,93.8%,81.7%,73,80.4,52.6%,95.9%,64%,25.2%,,
CS(=O)(=O)Nc1cccc(-c2ccc3ncnc(Nc4cncc(Cl)c4)c3c2)c1,16%,5.04% (active),19.8%,51.4,23.8%,19.8%,35.6%,29%,11%,43.7%,2.44% (active),10.8%,52.5,30.3,25.6%,-34.1% (active),17.1%,0.601% (active),,
Nc1ncc(-c2ccc3ncnc(Nc4ccc(F)c(Cl)c4)c3c2)cn1,45.9%,32.8%,-12.6% (active),90.5,-14.8% (active),64.5%,95.8%,103%,35.6%,102%,95%,40.8%,37.4,12,-74.2% (active),23%,61.4%,80.4%,,
c1ccc([Se]CCCN2CCN(CCC[Se]c3ccccc3)CC2)cc1,90.9%,96.3%,100%,119,101%,102%,101%,92.3%,91.6%,111%,121%,1.25% (active),104,,100%,116%,105%,127%,129,-23.6% (active)
CS(=O)(=O)Nc1cccc(-c2ccc3ncnc(Nc4ccc(F)c(Cl)c4)c3c2)c1,1% (active),1.71% (active),32.8%,47.4,18.2%,12.3%,21.4%,28.2%,-35.4% (active),44.9%,-4.95% (active),7.22% (active),44.2,21.1,22.3%,-25.7% (active),19.1%,0.953% (active),,
O=c1c2ccccc2[nH]n1Cc1ccc2c(c1)OCO2,95.7%,104%,101%,97,96.2%,88.1%,100%,100%,111%,106%,104%,105%,101,92.7,103%,90.3%,,97.4%,,104%
COc1ccc2c(c1)C(=O)/C(=C/c1cccc(OCC(=O)c3ccccc3)c1)O2,31.8%,-15.7% (active),-8.04% (active),99.1,41.5%,-43.4% (active),50.2%,67%,-5.01% (active),-11.1% (active),75.1%,82.1%,32.9,,45.1%,117%,-39.3% (active),-52.4% (active),30.7,-98.1% (active)
Nc1ncc(-c2ccc3ncnc(Nc4cncc(Cl)c4)c3c2)cn1,73.2%,68.6%,31.4%,76.7,73.3%,48.8%,66.4%,56.9%,61.5%,69.5%,66.4%,33%,69.8,41.9,41.6%,0.263% (active),84.5%,,,
CC(C)[C@@H]1NC(=O)[C@]2(C)CSC(=N2)c2ccnc(c2)CNC(=O)C[C@@H](/C=C/CCS)OC1=O,52%,2.76% (active),25.8%,23.6,-66.6% (active),17.7%,-88.2% (active),-36.7% (active),-94.9% (active),16.6%,-28.2% (active),31.4%,27.8,12,6.6% (active),-77% (active),16%,,,
CC(=O)c1ccc2c(c1)C1C=CCC1[C@H](c1cc3c(cc1Br)OCO3)N2 (some centres not stated),18.4%,4.15% (active),30.6%,44.6,14%,20.9%,9.13% (active),34.6%,-35.6% (active),72.7%,16.1%,34.9%,43.5,,38.6%,13.5%,4.69% (active),,60.6,20.3%
CCN(CC)CCNC(=O)c1c(C)[nH]c(/C=C2\C(=O)Nc3cc(NC(=O)NC(=O)c4ccc(OC)cc4F)ccc32)c1C,72.7%,31.7%,94%,92.4,92.8%,86.8%,85.3%,104%,97%,99.7%,128%,114%,97.3,96.2,38.2%,77.6%,42.4%,38.2%,,
O=c1nc(N2CCOCC2)oc2c(-c3cccc4ccccc34)cccc12,93.3%,89.6%,46.9%,91.8,85.8%,59.7%,79.2%,54.4%,80.1%,94.4%,100%,81.1%,82.3,53.4,81.6%,8.01% (active),91.5%,93.1%,,
Fc1ccc(Nc2ncnc3ccc(-c4cn[nH]c4)cc23)cc1Cl,60.4%,60.6%,40.5%,68.6,61.8%,47.3%,40.4%,60%,49%,69.3%,45.3%,22.4%,56.8,45.6,26.1%,7.79% (active),75.3%,56.7%,,
